Compound activity: PubChem BioAssay, National Center for Advancing Translational Sciences (NCATS)
Sampled rows, rich in hits. Any-hit rate of the full collection: about 12%.
Sfp PPTase inh – qHTS Assay for Inhibitors of Bacillus subtilis Sfp phosphopantetheinyl transferase (PPTase); 4'-phosphopantetheinyl transferase ffp (Bacillus subtilis), Q9F4F7; Biochemical Sfp PPTase activity, qHTS; Potency, µM, for inactives: largest response in the series, negative = inhibition, most hits filed as inhibitors; 310,000 compounds, 3.5% hits; AID 1490, 2009;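 further: the enzyme is Sfp with the accession as filed and its product quenches rhodamine fluorescence; 0% = enzyme reaction without inhibitor and -100% = no enzyme wells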
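Fluorescence-quenching assay with 15 nM Sfp, 5 uM rhodamine-CoA and 12.5 uM BHQ-2-labelled ybbR peptide in pH 7.6 Hepes/MgCl2 buffer. Enzyme was pre-incubated with compound for 15 min at room temperature. Rate was taken from the 30-min fluorescence change (525/598 nm).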
G9a block – qHTS Assay for Inhibitors of Histone Lysine Methyltransferase G9a. Histone-lysine N-methyltransferase EHMT2 (Homo sapiens), Q96KQ7. AID 504332, 2011. 350,000 compounds, 8.8% hits. G9a H3K9 monomethylation, AlphaScreen, 2 h. Potency, µM (top dose mostly 102 µM), without a hit: at the highest dose activity, negative = inhibition, usual class: inhibitors; further: on the % scale 0 is the no-effect control and ±100 the full control effect; nearly all actives have a fitted effect of over 75% in size
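Readings reflect AlphaScreen signal from monomethyl-H3K9 antibody detection. HMT at 20 nM; substrate b-H3K9 500 nM; cofactor SAM 20 uM; 2 h RT reaction; compounds tested as titrations in qHTS with 15 min preincubation.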
JMJD2A Tudor – qHTS Assay for Inhibitors of JMJD2A-Tudor Domain; AlphaScreen JMJD2A-Tudor / H3K4me3 peptide binding; Potency, µM (top dose mostly 114 µM), inactives show at the highest dose activity change, negative = inhibition, actives largely listed as inhibitors; 390,000 compounds, 4.4% hits; AID 504339, 2011; further: on the % scale 0 is the no-effect control and ±100 the full control effect; nearly all actives have a fitted effect of over 50% in size
Target sequence (O75164 whole entry, looked up, the tested form may be a part): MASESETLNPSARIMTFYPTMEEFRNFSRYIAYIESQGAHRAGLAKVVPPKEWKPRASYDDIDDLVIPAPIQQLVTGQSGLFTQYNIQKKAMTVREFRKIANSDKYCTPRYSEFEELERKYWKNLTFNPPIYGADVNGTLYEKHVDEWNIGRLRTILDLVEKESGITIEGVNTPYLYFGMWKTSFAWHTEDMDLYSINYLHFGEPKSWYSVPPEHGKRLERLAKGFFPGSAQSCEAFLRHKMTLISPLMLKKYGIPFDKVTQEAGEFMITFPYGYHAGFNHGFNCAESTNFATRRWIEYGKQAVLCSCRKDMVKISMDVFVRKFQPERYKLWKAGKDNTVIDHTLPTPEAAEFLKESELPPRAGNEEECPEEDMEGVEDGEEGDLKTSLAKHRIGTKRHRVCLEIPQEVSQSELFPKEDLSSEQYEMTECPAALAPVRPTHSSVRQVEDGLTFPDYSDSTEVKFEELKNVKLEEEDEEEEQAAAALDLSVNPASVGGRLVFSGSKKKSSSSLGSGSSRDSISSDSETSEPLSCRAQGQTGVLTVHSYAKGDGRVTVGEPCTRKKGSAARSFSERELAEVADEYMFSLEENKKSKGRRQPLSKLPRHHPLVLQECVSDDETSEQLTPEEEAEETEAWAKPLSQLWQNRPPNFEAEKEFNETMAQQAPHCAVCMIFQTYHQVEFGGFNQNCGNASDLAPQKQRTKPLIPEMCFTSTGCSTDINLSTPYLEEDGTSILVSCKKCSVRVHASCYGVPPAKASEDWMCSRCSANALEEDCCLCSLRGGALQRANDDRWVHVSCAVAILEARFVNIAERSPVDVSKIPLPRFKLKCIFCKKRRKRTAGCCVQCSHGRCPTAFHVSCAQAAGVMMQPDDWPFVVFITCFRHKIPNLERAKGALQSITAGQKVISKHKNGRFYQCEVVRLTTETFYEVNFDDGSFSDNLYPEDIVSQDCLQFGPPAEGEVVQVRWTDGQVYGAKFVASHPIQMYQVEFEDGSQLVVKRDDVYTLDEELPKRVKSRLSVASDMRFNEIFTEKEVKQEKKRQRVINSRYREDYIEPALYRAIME
BAZ2B inh – qHTS Assay for Inhibitors of BAZ2B | Bromodomain adjacent to zinc finger domain protein 2B (Homo sapiens), Q9UIF8 | AlphaScreen BAZ2B-H3K14Ac peptide displacement | 360,000 compounds, 4.4% hits | Potency, µM (doses to about 114 µM), for inactives: top-dose activity change, negative = inhibition, actives largely listed as inhibitors; further: on the % scale 0 is the no-effect control and ±100 the full control effect; nearly all actives have a fitted effect of over 60% in size
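Compounds, titrated to a top concentration of 110 uM, were incubated 30 min at room temperature with preformed BAZ2B/acetyl-K14 H3 peptide complex (50 nM each). Proximity signal was measured by AlphaScreen after 20 min with beads.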
HP1b chromo inh – HTS for Inhibitors of HP1-beta Chromodomain Interactions with Methylated Histone Tails; 390,000 compounds, 0.56% hits; AlphaScreen HP1-beta / biotin-H3K9me3 peptide binding; Potency, µM (titrated, usually from 114 µM), inactives show at the highest dose activity change, negative = inhibition, usual class: inhibitors; AID 540317, 2011; further: nearly all actives have a fitted effect of over 70% in size
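HP1-beta protein (50 nM final) preincubated 30 min at room temperature with biotinylated H3(1-18)K9me3 peptide (50 nM) in PBS pH 7.4, 0.01% Tween-20, then compound added for 30 min. AlphaScreen streptavidin donor/nickel chelate acceptor beads (10 ug/mL final), 30 min dark, luminescence read.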
* marks the source's active call; other numbers are inactive results; u = inconclusive; x = no result given; [ ] = dose if it differs, or a comment. The call rests on the fitted dose curve; in most records, active means well fitted curve in the direction sought with a large enough effect; inconclusive means small, poorly fitted or top-dose-only effect, or another doubt; inactive means no such curve, though single readings can be large; an effect the other way counts as inactive or inconclusive. Potency means the concentration at half of the fitted maximal effect.

SMILES | Sfp PPTase inh | G9a block | JMJD2A Tudor | BAZ2B inh | HP1b chromo inh
CC(=O)N1CCc2nc3sc(C(=O)c4ccc(F)cc4)c(N)c3c(C(F)(F)F)c2C1 | x | -29%[59 µM] | u | 50µM* | -6%
CN(C(=O)CC1C(=O)NCCN1Cc1c(F)cccc1Cl)C1CCOCC1 (centres undefined) | 4% | 45µM* | -4% | 0% | 85%
Cc1ccc(C)c(NC(=O)CN(C)C(=O)c2cccc(N3C(=O)CCC3=O)c2)c1 | x | 40µM* | -6% | -4% | 3%
O=C(N/N=C/c1ccccc1)c1ccc(NC(=O)c2ccc(F)cc2)cc1 | 15% | -44% | 0% | -3% | 16%
COc1ccc(OC)c(-n2c(-c3cccc(C)c3)n[nH]c2=S)c1 | 79µM* | 1.1µM* | u | u | -24%
COc1cc2c(cc1NC(=S)Nc1cccc3ccccc13)oc1ccccc12 | u | u | u | 79µM* | u
COc1nc(/C(N)=N/O)nc(N2CCCCC2)n1 | 79µM* | u | u | u | 66%
COc1cccc(NS(=O)(=O)c2ccc3c(c2)[C@H]2C=CC[C@H]2[C@@H](c2ccccc2Cl)N3)c1 | x | u | -24% | 0% | 19%
CC(Sc1nnnn1C)C(=O)Nc1ccc(Oc2ccccc2)cc1 (centres undefined) | -3% | 27%[59 µM] | -11% | 15% | 33%
CC(C)(C)c1ccc(-c2nc(NCc3cccnc3)c3ccccc3n2)cc1 | 3% | 17%[59 µM] | -19% | -16% | 18%
Cc1ccc(N=C2NC(=O)C(CO)(CO)S2)cc1 | 10% | -36% | -10% | -20% | 16%
CCOC(=O)N1CCC(NC(=O)c2cc3ccccn3n2)CC1 | 14% | 7% | -7% | -4% | 37%
CCN(Cc1ccccc1)C(=O)c1cc2c(s1)-c1c(C)cccc1OC2 | x | 302%[59 µM] | 236% | 227% | 267%
COc1ccc(CCNC(=S)NCc2cccs2)cc1OC | 2% | u | -10% | -13% | 3%
O=C(COC(=O)CCc1nc2ccccc2s1)Nc1cccc(S(=O)(=O)N2CCOCC2)c1 | -7% | u | -3% | 9% | 16%
OCC(CO)(CO)N=Cc1c(O)ccc2ccccc12 | -2% | 1.4µM* | u | x | 7%
CC[C@H](C)C(=O)O[C@H]1CCC=C2C=C[C@H](C)[C@H](CC[C@@H]3C[C@H](O)CC(=O)O3)C21 (some centres undefined) | x | 8%[12.7 µM] | x | x | x
CCc1nnc(NC(=O)c2ccc(S(=O)(=O)N(CCOC)CCOC)cc2)o1 | u | 4µM* | 45µM* | 28µM* | 42%
CCOc1cc(/C=C2\CCCc3c2nc2ccccc2c3C(=O)O)ccc1OC | 10µM* | u | 89µM* | 79µM* | -5%
N#Cc1nc(-c2ccco2)oc1N1CCOCC1 | 14% | 9%[59 µM] | -4% | 4% | 33%
CCN1CCN(C(CNS(=O)(=O)c2ccc(Cl)cc2)c2cccnc2)CC1 (centres undefined) | 9% | 79µM* | 2% | -3% | 15%
O=C(Cc1cccc(Cl)c1)Nc1ccc(Br)cc1 | 6% | 3% | 3% | 2% | 38%
CC[n+]1c(/C=C/c2ccc(N(C)C)cc2)ccc2ccccc21 | -28% | 14µM* | u | 40µM* | u
Cc1ccccc1NC(=O)/C(=C\c1cccs1)NC(=O)c1ccco1 | 1% | 0%[59 µM] | -8% | -6% | 9%
O=C1C2=C(Nc3ccccc3SC2c2ccc(C(F)(F)F)cc2)c2ccccc21 (centres undefined) | x | 11µM* | 28µM* | x | u
COc1cc(C(C)=O)ccc1OCCCN1CCC(Cc2ccccc2)CC1 | -10% | 35µM* | u | 56µM* | u
COc1ccc2oc(=O)c(-c3csc(-c4ccc(Br)cc4)n3)cc2c1 | x | 0%[59 µM] | 32% | 16% | 47%
